# p47phox inh: blocks human p47phox regulatory protein of NADPH oxidases; p47phox/p22phox peptide binding, fluorescence polarization, 2 h; hit rate 0.53% among 220,000; inhibition, % at 24.7 µM;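 active means inhibition above about 30%, limit read from the data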;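 further: 0% = p47phox with labelled peptide and 100% = labelled peptide alone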
# m-calpain inh: inhibitors of pig calpain II; AID 1236; purified calpain II, fluorogenic peptide substrate, 30 min; inhibition, % at 16 µM; hit rate 0.37% among 220,000;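 active means inhibition above about 50%, limit read from the data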
# Mcl-1 Bim block: inhibitors of Bim-Mcl-1 interaction, human; Q07820; Bead-based flow cytometry, Bim peptide-Mcl-1 binding; inhibition, % at 10 µM; hit rate 0.1% among 190,000; in the data active means inhibition above about 40%;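 further: 0% = no compound tracer wells and 100% = peptide blocker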
# Target sequence (Q07820 whole entry, looked up): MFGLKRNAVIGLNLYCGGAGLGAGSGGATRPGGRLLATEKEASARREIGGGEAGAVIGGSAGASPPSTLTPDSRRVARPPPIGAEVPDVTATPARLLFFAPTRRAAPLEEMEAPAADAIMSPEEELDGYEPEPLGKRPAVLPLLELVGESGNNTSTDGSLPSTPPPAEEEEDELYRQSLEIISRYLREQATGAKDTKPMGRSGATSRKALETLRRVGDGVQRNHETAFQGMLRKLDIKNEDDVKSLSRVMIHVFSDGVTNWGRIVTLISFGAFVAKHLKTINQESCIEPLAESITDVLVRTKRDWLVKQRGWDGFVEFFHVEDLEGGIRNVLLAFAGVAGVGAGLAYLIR
# Mcl1-Noxa inh: Mcl-1/Noxa interaction inhibition. AID 1022. Q07820. inhibition, % at 21.7 µM. TR-FRET Mcl-1/Noxa peptide binding, 2 h. hit rate 1.5% among 220,000;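 active means compounds that cut the protein-peptide binding signal by more than 50% relative to plate controls in a single-dose test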;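 further: His-tagged Mcl-1 with rhodamine Noxa BH3 peptide and terbium anti-His antibody; 0% = Mcl-1 plus Noxa peptide wells and 100% = peptide-only wells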
# Mcl1 Bid PPI: disrupts binding of human Mcl-1 to Bid peptide. Q07820. TR-FRET Mcl-1/Bid-Dy647 peptide binding, 1536-well. inhibition, % at 21.7 µM. hit rate 0.97% among 220,000;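 active means compounds that cut the binding signal by more than half at the single screening dose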;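 further: His-tagged Mcl-1 with europium anti-His antibody binding Bid BH3 peptide; 0% = Mcl-1 plus peptide wells and 100% = peptide-only wells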
# 14-3-3 Bad inh: disrupts binding of bovine 14-3-3 zeta to phospho-Bad peptide; TR-FRET 14-3-3zeta/Dy647-pBad peptide displacement, 1 h; inhibition, % at 21.7 µM; hit rate 0.71% among 220,000; AID 781;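 active means inhibition above about 70%, limit read from the data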;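 further: 0% = full 14-3-3 plus peptide FRET controls and 100% = background without 14-3-3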
# Target sequence (P63103 whole entry, looked up): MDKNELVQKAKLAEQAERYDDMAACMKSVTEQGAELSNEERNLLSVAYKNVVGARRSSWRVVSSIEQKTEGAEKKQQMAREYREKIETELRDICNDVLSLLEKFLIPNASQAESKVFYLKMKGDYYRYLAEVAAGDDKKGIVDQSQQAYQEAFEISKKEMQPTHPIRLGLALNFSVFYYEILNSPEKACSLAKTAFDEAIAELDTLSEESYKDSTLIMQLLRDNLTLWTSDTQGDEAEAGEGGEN
# An asterisk follows results filed as active; . = no result given; [ ] = another dose, or the depositor's remark. Shown are actives, neighbours in structure and some others; about 3.4% of the full set was active somewhere.
SMILES,p47phox inh,m-calpain inh,Mcl-1 Bim block,Mcl1-Noxa inh,Mcl1 Bid PPI,14-3-3 Bad inh
CC(C)(CC(=O)O)CC(=O)Nc1ccc(Oc2ccc(C(C)(C)C)cc2)nc1,-2,10,.,25,-5,-19
CCn1ccnc1CN(C)C(=O)CCc1nnc(CCC2CCCCC2)o1,-3,-10,-1,-5,-19,-9
CCOC(=O)c1c(CN2CCN(C)CC2)oc2ccc(O)cc12,-4,-7,-1,20,21,75*
COc1ccc(C(=O)c2ccc(CC#N)s2)cc1,-10,-52,-1,7,2,-5
CCOC(=O)c1csc(NNC=O)n1,-11,24,1,4,-72,19
Cc1cccc(N(C)S(=O)(=O)c2ccc3[nH]cc(C(=O)N4CCOCC4)c(=O)c3c2)c1,-10,-46,-1,50,51*,33
Cc1ncc([N+](=O)[O-])n1CC(=O)N/N=C/c1ccc(F)cc1,-2,28,0,-6,0,-6
c1coc(-c2nn3c(-c4ccco4)nnc3s2)c1,-6,-40,-2,26,-12,-3
CCn1c(N)c(C(=O)NCC2CCCO2)sc1=S (stereo unspecified),2,1,-14,5,-21,10
O=C(COC(=O)/C=C/c1ccc(Cl)cc1)NCCN1C(=O)CSC1=O,1,-4,0,-5,-12,-3
Cc1ccc(Nc2cc(-n3nc(C)cc3C)ncn2)c(C)c1,8,29,5,56*,-14,0
Cc1ccc(-c2nc(NC(=O)CSc3cc(C)c4ccccc4n3)ns2)cc1,52*,-14,-425,-212,-23,75*
Cc1nn(-c2ccccn2)c2c1C(=O)C(Br)CC2 (stereo unspecified),-16,-12,18,55*,-9,-15
COc1ccc(N(CC(=O)NC(C)C)S(=O)(=O)c2ccc(NC(C)=O)cc2)cc1,-9,-15,-1,19,6,11
CN(C)S(=O)(=O)c1cccc(NC(=O)c2cc3ccccc3o2)c1,-15,-5,0,11,-21,75*[fluorescence artefact?]
O=C(N/N=C/c1cccc([N+](=O)[O-])c1)c1cc2c(ccc3ccccc32)o1,-5,-34,0,31,82*,69
CCOc1ccc(NS(=O)(=O)c2ccc(NC(=O)c3cccnc3)c(OC)c2)cc1,5,7,-2,9,-19,6
CCC(C)N1CC(C(=O)NC2CCCCC2)CC1=O (stereo unspecified),.,.,3,.,.,.
COc1ccccc1N1CCN(C2CCN(C(=O)c3ccc(F)cc3)CC2)CC1,-11,-10,-6,-7,-8,2
CCN(CC)S(=O)(=O)c1cccc(C(=O)N[C@H](C(=O)NCc2ccccc2F)C(C)C)c1,-15,16,-4,-2,-14,7
COc1ccc(C(c2nnnn2C2CCCC2)N2CCc3ccccc3C2)cc1OC (stereo unspecified),0,-10,1,29,-27,67
CCOc1ccccc1N/C(=C(/C(Cl)=C(Cl)Cl)[N+](=O)[O-])n1cncn1,3,-32,-3,42,61*,74*
CCOC(=O)c1c(C)oc2c1c(C(c1cccnc1)N1CCCCC1)c(O)c1ccccc12 (stereo unspecified),-6,-18,0,98*,60*,19
CCOc1cc(/C=C2\C(=O)N(CCc3ccc(OC)c(OC)c3)C(C)=C2C(=O)OC)ccc1O,53*,-9,-2,39,-15,-16
COc1ccc(C(=O)Nc2c(C)csc2C(=O)O)cc1,-5,10,0,9,-25,-15
SMILES,p47phox inh,m-calpain inh,Mcl-1 Bim block,Mcl1-Noxa inh,Mcl1 Bid PPI,14-3-3 Bad inh
CC1CCCN(Cc2c(O)ccc3c(=O)c(-c4nc5ccccc5s4)c(N)oc23)C1 (stereo unspecified),-29,-90,6,49,3,7
CN(Cc1cccnc1)Cc1cn(Cc2ccccc2)nc1-c1ccc2c(c1)OCO2,-10,-16,-3,6,-33,-6
COc1ccc(NC(=O)CSc2nc(NS(=O)(=O)c3ccccc3)cc(=O)[nH]2)cc1,-10,-11,-5,20,-25,75*
NC(=O)[C@@H]1[C@@H]2C(=O)N(c3ccc(F)cc3)C(=O)[C@@H]2[C@H]2C=Cc3ccccc3N21,-41,-33,.,13,25,1
O=C(CNS(=O)(=O)c1ccc(C(=O)N2CCCCC2)cc1)N1CCCCC1,-10,-7,-5,8,-8,9
COc1ccc(CC(=O)N/N=C(\C)CC(=O)NCc2ccco2)cc1OC,3,13,.,4,-50,-2
CC(C)Nc1ccc(C(CC(N)=O)NC(=O)c2ccc(Br)cc2)cc1[N+](=O)[O-] (stereo unspecified),-16,-4,.,2,65*,6
O=C(NC1=C(NC2CCS(=O)(=O)C2)C(=O)c2ccccc2C1=O)c1ccccc1 (stereo unspecified),10,-51,9,70*,-50,-8
CC1OC(Oc2c(-c3cc(O)c(O)c(O)c3)oc3cc(O)cc(O)c3c2=O)C(O)C(O)C1O (stereo unspecified),-13,41,.,44,-37,-10
CC(=O)Nc1cccc(C(=O)/C=C/c2ccc(/C=C/C(=O)c3cccc(NC(C)=O)c3)cc2)c1,12,-40,-5,45,59*,30
CN(C)c1ccc(NC(=O)c2ccc3c(c2)nnn3C)cc1,-2,1,0,61*,-59,-14
COc1cccc(N=c2oc3ccccc3cc2-c2nc3ccccc3[nH]2)c1,2,-88,-2,14,56*,55
O=C(COC(=O)/C=C/c1ccccc1Cl)NCCc1ccc(Cl)cc1Cl,-8,9,-5,7,-22,3
COc1ccc2c(c1)c1nc3ccccc3nc1n2Cc1ccc(OC)c(OC)c1,-24,12,-3,-11,6,16
O=C(Cn1cc(C(=O)c2ccco2)c2ccccc21)Nc1ccccc1,6,61*,7,-6,-3,14
O=P1(c2ccccc2)C=Cn2c1cc1c2CCCC1 (stereo unspecified),-7,-63,-1,-2,-61,-11
O=C(CCC1CCCCC1)NCc1ccc(F)cc1,-6,-2,-2,10,-2,2
Cc1ccc(CN2CCNC(=O)C2CC(=O)NCCCn2ncc3ccccc32)o1 (stereo unspecified),1,-56,-5,8,-42,-22
O=C(CSc1ccccn1)Nc1ccc2c(c1)C(=O)c1ccccc1C2=O,8,-53,0,72*,77*,45
CCC1=NNc2cccc3c(OC)ccc1c23,138*,-12,32,78*,-2,-12

# High-throughput results: PubChem, several laboratories
